PubChem BioAssay (EPA / NIEHS)
Active and inactive are the calls of the source. The calls were made as follows: active = hit-call score of the fitted dose curve at least 0.9, where 1 is the maximum; inactive = score below 0.9.

read-out: E-selectin (Homo sapiens) (UniProt P16581); assay: BSK_3C_Eselectin: BioMAP Diversity Plus: 3C Assay for Eselectin Biomarker Activity (AID 2283015); conditions: primary human endothelial cells (HUVEC); actives raise or lower the signal;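 as to outcome: cell surface E-selectin protein quantified by ELISA 24 h after dosing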
Procedure, shortened: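 ELISA read-out of E-selectin on endothelial monolayers after 24 h chemical treatment. Human umbilical vein primary cells served as the system, with DMSO defining baseline activity for bidirectional fitting.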

Chain of E-selectin (Homo sapiens) (P16581 whole entry, looked up): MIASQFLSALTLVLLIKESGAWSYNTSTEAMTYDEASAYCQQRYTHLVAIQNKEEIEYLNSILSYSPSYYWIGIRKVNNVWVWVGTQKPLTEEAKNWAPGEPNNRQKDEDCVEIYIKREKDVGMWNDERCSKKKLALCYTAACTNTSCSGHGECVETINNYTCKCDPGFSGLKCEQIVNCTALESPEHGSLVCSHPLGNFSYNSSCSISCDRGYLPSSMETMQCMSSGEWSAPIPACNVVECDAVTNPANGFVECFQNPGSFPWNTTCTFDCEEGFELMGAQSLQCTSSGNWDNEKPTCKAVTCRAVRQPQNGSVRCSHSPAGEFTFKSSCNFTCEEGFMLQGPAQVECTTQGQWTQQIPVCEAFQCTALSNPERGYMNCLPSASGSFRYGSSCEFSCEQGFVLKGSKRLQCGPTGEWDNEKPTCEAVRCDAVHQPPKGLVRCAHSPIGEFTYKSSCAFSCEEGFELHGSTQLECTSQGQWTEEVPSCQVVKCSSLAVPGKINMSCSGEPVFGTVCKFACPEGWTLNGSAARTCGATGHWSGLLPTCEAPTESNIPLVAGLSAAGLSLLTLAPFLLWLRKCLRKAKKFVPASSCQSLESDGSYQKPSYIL

outcome, inactive:
c1ccc2c(c1)c1cccc3ccc4cccc2c4c31
Nc1cc([N+](=O)[O-])ccc1Cl
Cc1ccc2n[nH]nc2c1
O=C(O)c1cn(-c2ccc(F)cc2)c2cc(N3CCNCC3)c(F)cc2c1=O
CC[Si](OC(C)=O)(OC(C)=O)OC(C)=O

AC50, active:
O=C1CCCCCCCCCCCCCCO1 20 µM

read-out: Interleukin-1 alpha (IL1a), IL1A (gene 3552); assay: BSK_BE3C_IL1a: BioMAP Diversity Plus: BE3C Assay for Interleukin-1 alpha (IL1a) Biomarker Activity (AID 2283016); conditions: primary human bronchial epithelial cells; actives raise or lower the signal
Procedure, shortened: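 Cultures of primary human bronchial epithelial cells receive test chemical. After 24 h, IL-1a is quantified by ELISA, while parallel wells are fixed in TCA and SRB-stained for total protein. Changes in either direction are fitted relative to DMSO.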

outcome, inactive:
c1ccc2c(c1)c1cccc3ccc4cccc2c4c31
Nc1cc([N+](=O)[O-])ccc1Cl
Cc1ccc2n[nH]nc2c1
O=C(O)c1cn(-c2ccc(F)cc2)c2cc(N3CCNCC3)c(F)cc2c1=O
CC[Si](OC(C)=O)(OC(C)=O)OC(C)=O

AC50, active:
O=C1CCCCCCCCCCCCCCO1 20 µM
